Measured values taken from the supplement of paper PMC8728848.
The full list was thinned out, with the strongest signals kept by preference.

What was measured:
Assay in all cases: glycan array binding signal (z-score within array); higher = stronger binding
Conditions in all cases: glycan notation: IUPAC condensed, linker removed
[1] = molecular target: Gal(b1-4)GlcNAc(b1-6)[Gal(b1-3)]GlcNAc
Outline: (§1)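 From the Consortium for Functional Glycomics database, 3228 arrays were curated, keeping only those whose protein sequence was available. Binding is given as a within-array Z-score averaged across arrays sharing a protein sequence and across linkers. Negative Z-scores can be read as non-binding.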

[2] = molecular target: Gal3S(b1-3)[Fuc(a1-4)]GlcNAc
Outline: as §1

[3] = molecular target: GalNAc(a1-3)Fuc(a1-2)Gal(b1-4)GlcNAc(b1-3)[GalNAc(a1-3)Fuc(a1-2)Gal(b1-4)GlcNAc(b1-6)]GalNAc
Outline: as §1

[4] = molecular target: GalNAc(a1-3)GalNAc
Outline: as §1

[5] = molecular target: GalNAc(b1-3)Gal(a1-4)Gal(b1-4)GlcNAc
Outline: as §1

[6] = molecular target: GalNAc(b1-3)GalNAc
Outline: as §1

[7] = molecular target: GalNAc(b1-4)Gal(b1-4)Glc
Outline: as §1

[8] = molecular target: GalNAc(b1-4)GlcNAc(b1-3)GalNAc(b1-4)GlcNAc
Outline: as §1

[9] = molecular target: GalNAc3S(b1-4)GlcNAc3S
Outline: as §1

[10] = molecular target: Glc(a1-6)Glc(a1-6)Glc
Outline: as §1

[11] = molecular target: GlcNAc(a1-3)Gal(b1-4)GlcNAc
Outline: as §1

[12] = molecular target: GlcNAc(a1-4)Gal(b1-4)GlcNAc(b1-3)Gal(b1-4)GlcNAc
Outline: as §1

[13] = molecular target: GlcNAc(b1-2)[GlcNAc(b1-4)]Man(a1-3)[GlcNAc(b1-4)][GlcNAc(b1-2)[GlcNAc(b1-6)]Man(a1-6)]Man(b1-4)GlcNAc(b1-4)[Fuc(a1-6)]GlcNAc
Outline: as §1

[14] = molecular target: GlcNAc(b1-3)Gal(b1-4)GlcNAc(b1-3)Gal(b1-4)GlcNAc(b1-2)[GlcNAc(b1-3)Gal(b1-4)GlcNAc(b1-3)Gal(b1-4)GlcNAc(b1-6)]Man(a1-6)[GlcNAc(b1-3)Gal(b1-4)GlcNAc(b1-3)Gal(b1-4)GlcNAc(b1-2)Man(a1-3)]Man(b1-4)GlcNAc(b1-4)[Fuc(a1-6)]GlcNAc
Outline: as §1

[15] = molecular target: GlcNAc(b1-3)Gal(b1-4)GlcNAc(b1-3)GalNAc
Outline: as §1

[16] = molecular target: GlcNAc(b1-3)[GlcNAc(b1-6)]GalNAc
Outline: as §1

[17] = molecular target: GlcNAc(b1-4)GlcNAc(b1-4)GlcNAc(b1-4)GlcNAc(b1-4)GlcNAc(b1-4)GlcNAc
Outline: as §1

[18] = molecular target: Man(a1-3)[Man(a1-6)]Man(b1-4)GlcNAc(b1-4)GlcNAc
Outline: as §1

[19] = molecular target: Neu5Ac(a2-3)Gal(b1-4)GlcNAc(b1-2)[Neu5Ac(a2-3)Gal(b1-4)GlcNAc(b1-4)]Man(a1-3)[GlcNAc(b1-4)][Neu5Ac(a2-3)Gal(b1-4)GlcNAc(b1-4)Man(a1-6)]Man(b1-4)GlcNAc(b1-4)GlcNAc
Outline: as §1

[20] = molecular target: Neu5Ac(a2-3)Gal(b1-4)GlcNAc(b1-3)Gal(b1-4)GlcNAc(b1-3)GalNAc
Outline: as §1

[21] = molecular target: Neu5Ac(a2-3)GalNAc(b1-4)GlcNAc
Outline: as §1

[22] = molecular target: Neu5Ac(a2-6)Gal
Outline: as §1

[23] = molecular target: Neu5Ac(a2-6)Gal(b1-4)GlcNAc(b1-2)Man(a1-3)[GlcNAc(b1-2)Man(b1-4)GlcNAc(b1-2)Man(a1-6)]Man(b1-4)GlcNAc(b1-4)GlcNAc
Outline: as §1

[24] = molecular target: Neu5Ac(a2-6)Gal(b1-4)GlcNAc6S
Outline: as §1

[25] = molecular target: Neu5Ac(a2-6)GlcNAc(b1-4)GlcNAc
Outline: as §1

[26] = molecular target: Neu5Gc(a2-3)Gal(b1-3)GlcNAc
Outline: as §1

[27] = molecular target: Neu5Gc(a2-3)Gal(b1-4)Glc
Outline: as §1

[28] = molecular target: Neu5Gc(a2-8)Neu5Ac(a2-3)Gal(b1-4)GlcNAc
Outline: as §1

[29] = molecular target: Neu5Gc(a2-8)Neu5Gc(a2-3)Gal(b1-4)GlcNAc
Outline: as §1

B1: Epa1-NP (Candida glabrata), Q6VBJ0 (protein)
chain: MILNPALFLNKCVCIYTTLILLLLTNGGYATSSNDISLASKDPTTFPLGCSPDITTPKKGLSMELYSYDFRKKGSYPCWDAAYLDPNYPRTGYKSHRLLAKVDGVTGNINFYYHATKGCTPQLGHLPASYNYPKPLTMTNFTMLLYGYFRPKVTGFHTFTISADDLLFVNFGAGNAFDCCRRDSSADHFGNYQAYAIWGSKTAKDELTVHLDAGVYYPIRLFYNNREYDGALSFTFKTESNENTVSDFSEYFFSLDDTEEGCPGLISYDSSCASVKTSKIIGIDYHTETPNENLVPITKTIYHLGIPCTGTTTTPLCGSGFYDPLANKCVTINTSSTSSVTKTTSHTTSKEVSFHSSISSQKTLIPKSIPSPYGPIKSQSIPTEMETSSEISSSEYAFSDVISTPSHSPYTKKHSSLNSSSYTSTVIHSLTSYSISQGIFSTSLSEQNITSKSSTDKFSTATSMSNNITQSSIIISQFSTNNENYTTTSMHTSSDKISTETLNNSISTTTSILFSNSSTILKNNTTIISSDKDTHYHPVNPTIVCSTNKTEIICASITQPSISNSNNHWSSSVLKFNSTTVRSTLPSSAGSNETSINVPFSSSTESNTSTSSTSTSNSKMVRSTLPSSAGSNETSISVPFSSSTESNTSTSSTSTSNSKMVRSTLPSSAGSNETSINVPFSSSTESNTSTSSTSTSNSKTVRSTPFSSAGIIMTSLSQRNNKSASSYASSNSKCYNTADSCRKVHSTPSYLLTSSYTSEGVDYDCSLVSTKLKINDTNCVNNKHTTKSCLKTSVTTTIPTLEIKTARKSSSNTIGLHSYPTSSPNKSISSAPIIGYISSFKTIKTASPSYQTSDLTTITTITSLNNPGSTAVENTHESNDKSRKTSSNDISSKHSVIKETKDAVESSNKSHQTNTLKCSSIIIASSSHNSYESLGGTTLTLTLSKVYSPQNNDTLPFLEISEVNPSRTVLPESSKMMQYLTSTEERNKTARNTIATNIVSISTFHFEGEGNAIRMGYTQLLLMLIGIIVMNIGT
glycan array binding signal (z-score) [1]: 2.48 | glycan array binding signal (z-score) [2]: -0.293 | glycan array binding signal (z-score) [3]: -0.254 | glycan array binding signal (z-score) [4]: -0.306 | glycan array binding signal (z-score) [5]: -0.325 | glycan array binding signal (z-score) [6]: -0.293 | glycan array binding signal (z-score) [7]: -0.286 | glycan array binding signal (z-score) [8]: -0.291 | glycan array binding signal (z-score) [9]: -0.283 | glycan array binding signal (z-score) [10]: -0.338 | glycan array binding signal (z-score) [11]: -0.317 | glycan array binding signal (z-score) [12]: -0.217 | glycan array binding signal (z-score) [13]: -0.285 | glycan array binding signal (z-score) [14]: -0.27 | glycan array binding signal (z-score) [15]: -0.287 | glycan array binding signal (z-score) [16]: -0.284 | glycan array binding signal (z-score) [17]: -0.319 | glycan array binding signal (z-score) [18]: -0.374 | glycan array binding signal (z-score) [19]: -0.295 | glycan array binding signal (z-score) [20]: -0.291 | glycan array binding signal (z-score) [21]: -0.338 | glycan array binding signal (z-score) [22]: -0.276 | glycan array binding signal (z-score) [23]: -0.296 | glycan array binding signal (z-score) [24]: -0.31 | glycan array binding signal (z-score) [25]: -0.281 | glycan array binding signal (z-score) [26]: -0.348 | glycan array binding signal (z-score) [27]: -0.308 | glycan array binding signal (z-score) [28]: -0.286 | glycan array binding signal (z-score) [29]: -0.286
